Values joined by “and” are separate entries in the source; they are usually repeats but may differ in a detail not shown here. Equal entries are not always repeated. Inconclusive results are not listed. Where a structure was tested more than once in an assay, its records may differ in their call. Active and inactive are the calls of the source. Unless noted, the call rests on the fitted dose curve; in most records, active means well fitted curve in the direction sought with a large enough effect in the repeat runs; inconclusive means weak or mixed curves; inactive means no such curve, though single readings can be large; an effect the other way counts as inactive or inconclusive.
Assays:
[1] = qHTS assay to identify small molecule antagonists of the glucocorticoid receptor (GR) signaling pathway - cell viability counter screen (AID 720693); further: nearly all actives have a fitted effect of over 55% in size
[2] = qHTS assay for identifying genotoxic compounds that show differential cytotoxicity against isogenic chicken DT40 cell lines with known DNA damage response pathways - wild type cell line (AID 743012); further: nearly all actives have a fitted effect of over 60% in size; further: potency means the concentration at half of the fitted maximal effect
Procedure, shortened: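 Viability of DNA repair-proficient chicken DT40 cells was assessed by CellTiter-Glo luminescence following 40 h compound exposure at 37 C/5% CO2.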

[3] = qHTS assay for identifying genotoxic compounds that show differential cytotoxicity against isogenic chicken DT40 cell lines with known DNA damage response pathways - Rev3 mutant cell line (AID 743014); further: nearly all actives have a fitted effect of over 55% in size; further: potency means the concentration at half of the fitted maximal effect
[4] = qHTS assay for identifying genotoxic compounds that show differential cytotoxicity against isogenic chicken DT40 cell lines with known DNA damage response pathways - Rad54/Ku70 mutant cell line (AID 743015); further: nearly all actives have a fitted effect of over 60% in size; further: potency means the concentration at half of the fitted maximal effect
[5] = qHTS assay to identify small molecule antagonists of the androgen receptor (AR) signaling pathway - cell viability counter screen (AID 743033; further: nearly all actives have a fitted effect of over 45% in size)
[6] = molecular target: Androgen receptor (Homo sapiens) (UniProt P10275); experiment: qHTS assay to identify small molecule antagonists of the androgen receptor (AR) signaling pathway (AID 743035; active means well fitted inhibition curve with a large enough effect in the signal ratio in the repeat runs, not every such curve was filed as active; the % refers to the signal ratio)
Sequence of Androgen receptor (Homo sapiens) (P10275 whole entry, looked up): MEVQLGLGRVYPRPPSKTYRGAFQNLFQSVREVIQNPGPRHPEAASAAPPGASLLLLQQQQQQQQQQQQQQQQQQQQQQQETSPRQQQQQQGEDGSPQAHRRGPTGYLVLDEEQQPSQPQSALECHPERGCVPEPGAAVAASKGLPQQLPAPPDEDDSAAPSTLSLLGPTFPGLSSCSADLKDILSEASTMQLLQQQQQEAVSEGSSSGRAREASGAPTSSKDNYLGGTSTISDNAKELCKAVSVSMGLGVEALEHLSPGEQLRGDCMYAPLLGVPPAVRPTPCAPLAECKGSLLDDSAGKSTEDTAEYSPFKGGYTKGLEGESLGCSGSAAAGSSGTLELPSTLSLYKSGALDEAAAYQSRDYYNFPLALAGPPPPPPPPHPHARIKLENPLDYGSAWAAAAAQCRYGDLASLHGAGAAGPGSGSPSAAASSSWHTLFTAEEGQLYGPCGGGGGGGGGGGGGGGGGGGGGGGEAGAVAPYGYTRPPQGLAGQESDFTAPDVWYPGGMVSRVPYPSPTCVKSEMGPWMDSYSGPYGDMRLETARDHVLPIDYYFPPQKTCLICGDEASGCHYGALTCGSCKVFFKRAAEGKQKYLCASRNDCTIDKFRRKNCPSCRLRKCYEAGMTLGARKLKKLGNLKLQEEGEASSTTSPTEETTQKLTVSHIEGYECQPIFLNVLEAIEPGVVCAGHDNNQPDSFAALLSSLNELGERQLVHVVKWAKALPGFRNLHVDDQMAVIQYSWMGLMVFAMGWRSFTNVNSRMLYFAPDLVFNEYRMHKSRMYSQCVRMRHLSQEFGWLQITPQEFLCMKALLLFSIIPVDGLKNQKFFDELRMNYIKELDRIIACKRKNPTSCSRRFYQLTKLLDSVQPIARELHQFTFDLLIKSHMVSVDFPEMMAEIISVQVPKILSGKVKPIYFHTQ
Procedure, shortened: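 Reporter HEK293 cells were exposed to compounds and R1881 overnight (16 h, 37C); beta-lactamase activity was then quantified by FRET fluorescence.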

[7] = molecular target: Androgen receptor (Homo sapiens) (UniProt P10275); experiment: qHTS assay to identify small molecule agonists of the androgen receptor (AR) signaling pathway (AID 743036; active means well fitted activation curve with a large enough effect in the signal ratio in the repeat runs, with a control signal flat, not every such curve was filed as active; the % refers to the signal ratio)
Procedure, shortened: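 HEK293 cells stably carrying a UAS-driven beta-lactamase reporter (GeneBLAzer AR-UAS-bla-GripTite) were plated at 2,000 cells/well, rested 4 h at 37C, then exposed to compounds in DMSO for 16 h. LiveBLAzer B/G FRET substrate was added for 2 h at room temperature; fluorescence read.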

[8] = molecular target: Androgen receptor (Homo sapiens) (UniProt P10275); experiment: qHTS assay to identify small molecule agonists of the androgen receptor (AR) signaling pathway using the MDA cell line (AID 743040; further: nearly all actives have a fitted effect of over 20% in size)
Procedure, shortened: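 Stable MMTV-luciferase reporter in MDA-kb2 cells; note the promoter carries GR as well as AR response elements. 16 h compound treatment, 37C, 0% CO2; ONE-Glo luminescence endpoint.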

[9] = qHTS assay to identify small molecule antagonists of the androgen receptor (AR) signaling pathway using the MDA cell line - cell viability counter screen (AID 743041; further: nearly all actives have a fitted effect of over 45% in size)
Procedure, shortened: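 Using the breast carcinoma line MDA-kb2 AR-luc, test chemicals were co-incubated with R1881 for 16 h; CellTiter-Fluor reagent, added at 15.5 h, provided a fluorescence measure of live cells.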

[10] = molecular target: Androgen receptor (Homo sapiens) (UniProt P10275); experiment: qHTS assay to identify small molecule antagonists of the androgen receptor (AR) signaling pathway using the MDA cell line (AID 743042; further: nearly all actives have a fitted effect of over 55% in size)
Procedure, shortened: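 Antagonist mode: compounds plus R1881 agonist added to MDA-kb2 AR-luc cells, incubated 16 h at 37C. Luciferase reporter luminescence quantified, with multiplexed CellTiter-Fluor readout for cell viability.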

Measured: Potency

N[C@H](Cc1c[nH]c2ccccc12)C(=O)O
inactive: [1] | [2] | [3] | [4] | [5]

O=C1c2ccccc2CCc2ccccc21
inactive: [1]

CC1(C)OC[C@@H]2O[C@@]3(C(=O)O)OC(C)(C)O[C@H]3[C@@H]2O1
inactive: [1] | [2] | [3] | [4] | [5]

O=C(O)c1ccccc1C(=O)O
inactive: [1] | [2] | [3] | [4] | [5]

CC(C)(C#N)c1cc(Cn2cncn2)cc(C(C)(C)C#N)c1
inactive: [1] | [2] | [3] | [4] | [5]

Nc1nc(N)nc(-c2ccccc2)n1
inactive: [1] | [2] | [3] | [4] | [5]

CCNc1ccccc1
inactive: all assays above

O=C(O)CCCCCCCCC(=O)O
inactive: [1] | [2] | [3] | [4] | [5]

CC(C)CC(C)O (stereo unspecified)
inactive and 61.1 µM (active): [3]
inactive: [1] | [2] | [4] | [5]

CCCCOC(=O)c1ccc(N)cc1
active: [3] 9.44 µM and 13.5 µM | [4] 7.5 µM and 7.59 µM
inactive: [1] | [5]
inactive and 13.5 µM (active): [2]

CCCCCCO
inactive: [1] | [2] | [3] | [4] | [5]

NC(=S)NNC(N)=S
inactive: [1] | [2] | [3] | [4]

CCCCCCCCCCCCCCCC(=O)OC(C)C
inactive: [1] | [2] | [3] | [4]

Clc1ccccn1
inactive: [1] | [2] | [3] | [4] | [5]

COc1ccc(CCC(C)=O)cc1
inactive: [1] | [2] | [3] | [4]

COc1ccc(OC)cc1
inactive: [1] | [2] | [3] | [4] | [5]

O=C(O)c1ccc(C(=O)O)c(C(=O)O)c1
inactive: all assays above

CC(C)c1cccc(C(C)C)c1
inactive: [1] | [2] | [3] | [4] | [5]

N#Cc1ccccc1
inactive: [1] | [2] | [3] | [4]

CNC(=S)N(C)C
inactive: [1] | [2] | [3] | [4] | [5]

NCCN1CCNCC1
inactive: [1] | [2] | [3] | [4] | [5]

COc1ccccc1OCC(O)CO (stereo unspecified)
inactive: all assays above

COCCOC(=O)c1ccccc1C(=O)OCCOC
inactive: [1] | [2] | [3] | [4]

O=S(=O)(O)c1ccccc1
inactive: [1] | [2] | [3] | [4]

C=C(C)C(=O)OCC(C)C
inactive: [1] | [2] | [3] | [4]

CC(=O)OCc1ccccc1
inactive: all assays above

c1ccc2c(c1)Cc1ccccc1-2
inactive: [1] | [2] | [5]
inactive and 61.1 µM (active): [3] | [4]

CC(O)CC(C)(C)O (stereo unspecified)
inactive: [1] | [2] | [3] | [4]

CCOC(=O)c1ccc(N)cc1
7.17 µM (active) and inactive: [4]
inactive: [1] | [2] | [3] | [5]

O=C1CCCC1
inactive: [1] | [2] | [3] | [4]

CC1(C)NC(=O)NC1=O
inactive: [1] | [2] | [3] | [4] | [5]

CC1(C)CC(N)CC(C)(CN)C1 (stereo unspecified)
inactive and 54.5 µM (active): [3]
inactive: [1] | [2] | [4] | [5]

O=S(=O)(O)c1ccc(N=Nc2c(O)ccc3cc(S(=O)(=O)O)ccc23)cc1
inactive: [1] | [2] | [3] | [4] | [5]

CC(C)CCCCCCCOC(=O)CCCCC(=O)OCCCCCCCC(C)C
inactive: [1] | [2] | [4] | [5]
inactive and 38.6 µM (active): [3]

C=CCCCCCCCCC(=O)O
inactive: [1] | [2] | [3] | [4] | [5]

CCO[Si](CCC#N)(OCC)OCC
inactive: [1] | [2] | [3] | [4]

CC(C)CC(=O)CC(C)CC(C)C (stereo unspecified)
inactive: all assays above

CC(CCl)OP(=O)(OC(C)CCl)OC(C)CCl (stereo unspecified)
inactive: [1] | [2] | [3] | [4] | [5] | [9]

Cc1ccc(C(C)C)c(O)c1
inactive and 48.6 µM (active): [2]
inactive: [1] | [5] | [9]
inactive and 61.1 µM (active): [4]
inactive and 17.2 µM (active): [3]

CCCCCC(=O)O
not listed: [9]
inactive: all other assays above

O=C(O)c1ccc(S(=O)(=O)N(Cl)Cl)cc1
inactive and 24.5 µM (active): [4]
inactive: [1] | [2] | [5] | [9]
active: [3] 43.5 µM

C=CC(C)CCCC(C)(C)O (stereo unspecified)
inactive and 61.1 µM (active): [3]
inactive: [1] | [2] | [4] | [5] | [9]

CN/C(=C\[N+](=O)[O-])NCCSCc1csc(CN(C)C)n1
inactive: all assays above

CCCCCCCC=O
inactive: [1] | [2] | [3] | [4] | [5] | [9]

O=c1[nH]cnc2[nH]ncc12
inactive: [1] | [2] | [3] | [4] | [5] | [9]

CCCCC(C=O)CC (stereo unspecified)
inactive: [1] | [2] | [3] | [4] | [5] | [9]

CN(C)CCOC(=O)COc1ccc(Cl)cc1
inactive: [1] | [2] | [3] | [4] | [5] | [9]

CC(C)OC(=O)COc1ccc(Cl)cc1Cl
inactive: [1] | [2] | [3] | [4] | [5] | [9]

OC1C(O)C(O)C(O)C(O)C1O (stereo unspecified)
inactive: [1] | [2] | [3] | [4] | [5] | [9]

C=CC[N+](C)(C)CC=C
inactive: [1] | [2] | [3] | [4] | [5] | [9]

CC(=O)CCC=C(C)C
inactive: [1] | [2] | [3] | [4] | [5] | [9]

CCCCCCCCCCCCCCCCO
inactive: [1] | [2] | [4] | [5] | [9]
inactive and 68.6 µM (active): [3]

COc1ccc(N)c(C)c1
inactive: [1] | [2] | [3] | [4] | [5] | [9]

O=[N+]([O-])c1ccc2nc[nH]c2c1
inactive: [1] | [2] | [3] | [4] | [5] | [9]

CCCCCCC=O
inactive: [1] | [5] | [9]
inactive and 43.3 µM (active): [3] | [4]
inactive and 48.6 µM (active): [2]

O=C(O)c1cc2ccccc2cc1O
not listed: [6] | [7] | [9]
inactive: all other assays above

OCc1cccc(Oc2ccccc2)c1
not listed: [6] | [9]
inactive: all other assays above
